Experimental findings from PubChem BioAssay are described below.

Activity calls are given as the source filed them.

The subject of test [1] is Plasmodium falciparum Sir2 (PF13_0152, Sir2A). Description: pfSir2 binders on small-molecule microarrays, primary screen, biochemical, small-molecule microarray, 635 nm fluorescence (AID 1098).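 Further: score merges spot fluorescence intensity with its signal-to-noise ratio.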 The conditions noted are these: small-molecule microarray binding, fluorescence 635 nm; higher = more signal.
Test [2] in a line: small-molecule microarray binders of probe aDKK1, primary screen, biochemical, biotinylated probe, 635/667 nm fluorescence (AID 1099).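 Further: score merges 667nm spot fluorescence with signal to noise across triplicate slides; reference of the scale not given here.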 The conditions noted are these: higher = more signal.
A short description of test [3]: small-molecule microarray binders of probe aCHRDL2, primary screen, biochemical, biotinylated probe, 635/667 nm fluorescence (AID 1100). The conditions noted are these: higher = more signal.
Test [4] is described as follows: splicing luciferase reporter signal modulators, primary screen, spliceosome inhibition project, cell-based, HEK293, splice +/- reporter (AID 1101).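 Further: HEK293 cells carrying a splicing-competent luciferase reporter gene; test concentration not given here.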 The conditions noted are these: luminescence, 24 h, higher = more signal, called active from +8 up or from −8 down. (Reporter assays use an easily measured gene product as a stand-in for the process of interest.)
For test [5], the target named is Fibroblast growth factor 10 (Homo sapiens) (UniProt O15520). Description: FGF10 binders on small-molecule microarrays, primary screen, biochemical, small-molecule microarray, 635 nm fluorescence (AID 1102). The conditions noted are these: FGF10 binding, fluorescence 635 nm, higher = more signal.
Fibroblast growth factor 10 (Homo sapiens), sequence (O15520 whole entry, looked up): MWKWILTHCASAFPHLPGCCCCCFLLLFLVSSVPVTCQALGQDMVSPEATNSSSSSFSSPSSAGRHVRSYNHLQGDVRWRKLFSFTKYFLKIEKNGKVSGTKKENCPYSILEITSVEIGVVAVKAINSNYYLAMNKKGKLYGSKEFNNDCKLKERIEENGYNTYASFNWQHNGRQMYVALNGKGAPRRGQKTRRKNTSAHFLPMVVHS
Test [6] concerns glycogen synthase kinase-3 (GSK3A per assay name; protocol says GSK3B). Description: GSK3 binders on small-molecule microarrays, primary screen, biochemical, small-molecule microarray, 635 nm fluorescence, GSK3A (AID 1103). Further: the record names both GSK3A and GSK3B. The conditions noted are these: small-molecule microarray binding, fluorescence 635 nm; higher = more signal.
Test [7] has as its target Epidermal growth factor receptor (Homo sapiens) (UniProt P00533). Nature of the test: EGFR binders on small-molecule microarrays, primary screen, biochemical, small-molecule microarray, 635 nm fluorescence (AID 1104).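 Further: score merges 667 nm emission intensity with spot signal to noise over triplicate slides.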 The conditions noted are these: EGFR binding, higher = more signal.
Test [8] addresses Follistatin-related protein 3 (Homo sapiens) (UniProt O95633). Description: FSTL3 binders on small-molecule microarrays, primary screen, biochemical, small-molecule microarray, 635 nm fluorescence (AID 1105).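 Further: score merges emission near 667 nm and signal to noise per printed spot across three slides.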 The conditions noted are these: FSTL3 binding, higher = more signal.
The target in test [9] is Dickkopf-related protein 1 (Homo sapiens) (UniProt O94907). Nature of the test: DKK1 binders on small-molecule microarrays, primary screen, biochemical, small-molecule microarray, 635 nm fluorescence scan (AID 1106).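 Further: score merges emission near 667 nm with signal to noise over three replicate slides.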 The conditions noted are these: DKK1 binding, higher = more signal.
Dickkopf-related protein 1 (Homo sapiens), sequence (O94907 whole entry, looked up): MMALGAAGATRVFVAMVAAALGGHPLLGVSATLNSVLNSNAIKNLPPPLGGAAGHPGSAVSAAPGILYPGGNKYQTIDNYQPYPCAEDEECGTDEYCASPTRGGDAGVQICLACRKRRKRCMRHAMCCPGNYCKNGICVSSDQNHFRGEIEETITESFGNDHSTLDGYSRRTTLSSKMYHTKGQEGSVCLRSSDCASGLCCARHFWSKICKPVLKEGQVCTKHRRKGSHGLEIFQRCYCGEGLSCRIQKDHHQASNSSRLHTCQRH
For test [10], the system named is Inhibin beta A chain (activin A). Description: INHBA (activin A) binders on microarrays, primary screen, biochemical, small-molecule microarray, 635 nm fluorescence scan (AID 1107).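 Further: mouse activin A protein probed at 4.33 µg/mL on printed slides; score merges bound-protein fluorescence near 667 nm with spot signal-to-noise.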 The conditions noted are these: small-molecule microarray binding, higher = more signal.

Follistatin-related protein 3 (Homo sapiens), sequence (O95633 whole entry, looked up): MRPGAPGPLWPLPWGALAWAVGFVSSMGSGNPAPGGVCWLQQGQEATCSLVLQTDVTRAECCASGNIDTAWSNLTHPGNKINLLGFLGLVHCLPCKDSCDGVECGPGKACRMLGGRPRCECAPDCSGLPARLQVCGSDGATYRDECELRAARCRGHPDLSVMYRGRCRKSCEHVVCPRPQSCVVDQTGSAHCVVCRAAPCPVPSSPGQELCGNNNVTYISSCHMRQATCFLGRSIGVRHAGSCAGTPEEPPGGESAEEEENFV
Epidermal growth factor receptor (Homo sapiens), sequence (P00533 whole entry, looked up): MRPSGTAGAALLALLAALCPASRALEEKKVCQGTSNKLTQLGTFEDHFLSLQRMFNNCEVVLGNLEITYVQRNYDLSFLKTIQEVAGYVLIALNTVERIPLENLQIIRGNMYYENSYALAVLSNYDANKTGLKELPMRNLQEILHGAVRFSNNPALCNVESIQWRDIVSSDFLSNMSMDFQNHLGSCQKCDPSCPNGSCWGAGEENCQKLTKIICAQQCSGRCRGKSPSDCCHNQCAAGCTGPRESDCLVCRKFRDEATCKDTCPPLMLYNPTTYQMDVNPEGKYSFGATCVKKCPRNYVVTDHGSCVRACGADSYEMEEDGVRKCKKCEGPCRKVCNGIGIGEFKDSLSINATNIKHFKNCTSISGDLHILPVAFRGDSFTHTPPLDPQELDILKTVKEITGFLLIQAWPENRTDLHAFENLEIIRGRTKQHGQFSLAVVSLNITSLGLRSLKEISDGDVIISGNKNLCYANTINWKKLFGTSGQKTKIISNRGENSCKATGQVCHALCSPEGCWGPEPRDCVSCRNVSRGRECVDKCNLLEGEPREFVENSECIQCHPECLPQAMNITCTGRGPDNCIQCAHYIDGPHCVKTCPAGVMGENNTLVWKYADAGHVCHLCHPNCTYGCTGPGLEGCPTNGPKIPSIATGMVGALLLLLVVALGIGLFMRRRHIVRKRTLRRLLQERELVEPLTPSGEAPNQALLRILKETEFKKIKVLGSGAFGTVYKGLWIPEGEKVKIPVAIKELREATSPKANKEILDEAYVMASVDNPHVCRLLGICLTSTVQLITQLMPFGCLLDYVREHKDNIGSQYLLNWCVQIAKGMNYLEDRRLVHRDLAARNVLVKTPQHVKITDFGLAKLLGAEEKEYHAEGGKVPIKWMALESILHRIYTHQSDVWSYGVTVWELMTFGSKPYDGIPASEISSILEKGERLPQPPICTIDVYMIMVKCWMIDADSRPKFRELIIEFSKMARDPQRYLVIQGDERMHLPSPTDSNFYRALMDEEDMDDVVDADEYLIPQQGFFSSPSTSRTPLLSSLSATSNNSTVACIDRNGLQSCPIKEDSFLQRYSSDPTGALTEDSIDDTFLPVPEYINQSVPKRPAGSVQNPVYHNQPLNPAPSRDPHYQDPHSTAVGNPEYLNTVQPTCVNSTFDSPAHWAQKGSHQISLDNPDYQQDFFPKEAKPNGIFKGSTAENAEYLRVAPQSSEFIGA

In the case of `CC1C=C(CCCO)C=C(C(=O)OCCS(C)(=O)=O)C(C(=O)OCCS(C)(=O)=O)=CN1Cc1cccc(OC(F)(F)F)c1` (stereo not given), the composite z-score in test [1] was 1.11; in test [2], 0.111; in [3], 0.297; in [5] it was 0.243; in [6] it was 0.621; in test [7] it was -0.235. The composite z-score in test [8] was 0.113; in test [9] it was -0.385; in test [10], 0.829. Besides, the z-score in test [4] is 1.01 (inactive).

For `C=CCC(OC(C)=O)[C@@H]1[C@@H](N(Cc2ccc(-c3ccccc3)cc2)C(=O)c2cccc3ccccc23)c2cc(OCCCO)ccc2N1C(=O)c1ccc2ccccc2n1` (stereo not given in full), the composite z-score was -0.0429 in [1]; 0.0158 in test [2]; 0.308 in [3]; -0.142 in [5]; 0.124 in test [6]; 0.0271 in test [7]. Moreover, the composite z-score is -0.0464 in test [8], -0.196 in test [9] and 1.24 in test [10]. Besides, the z-score in [4] is -0.379 (inactive).

Consider `CCCC=C(CCC)[C@@H](NS(=O)(=O)c1ccccc1)c1ccc(C(F)(F)F)cc1`, for which the composite z-score was found to be 0.98 in [1]; 0.965 in test [2]; 0.224 in test [3]; 0.867 in test [5]; 1.32 in test [6]; 0.216 in test [7]. The composite z-score in test [8] was 0.89; in test [9] it was -0.0595; in test [10], -0.0447. The z-score in test [4] is -3.31 (inactive).

Take `C=C(/C(=C/C[C@@H](OC(=O)c1ccncc1)c1ccccc1OCCO)c1cnc2ccccc2c1)C(C)C`: the composite z-score in test [1] is 0.25; in test [2], 0.0171; in [3], -0.21; in test [5], 1.55; in test [6], 1.29; in test [7], 1.23. For the same compound, the composite z-score was determined as 1.61 in test [8], 0.413 in test [9] and 1.77 in test [10]. Besides, the z-score in test [4] is -2.43 (inactive).

`CCCC=C(CCC)[C@@H](NC(=O)Cc1ccccc1)c1ccc(C(=O)OC)cc1`: the composite z-score in test [1] turned out to be 0.599; in test [2], 1.52; in [3] it was 1.17; in [5] it was 0.395; in test [6], 0.289; in [7], 0.43. The composite z-score is 0.514 in test [8], -0.285 in [9] and 1.26 in test [10]. The z-score in test [4] was 0.797 (inactive).

On to `Cc1ccccc1C(O)C1C=CC2C(=O)N(C)C(=O)C2N1Nc1ccc([N+](=O)[O-])cc1[N+](=O)[O-]` (stereo not given), for which the composite z-score is 0.878 in [1]; 0.647 in test [2]; 0.831 in [3]; 1.11 in test [5]; 1.28 in test [6]; 0.226 in [7]. The composite z-score in test [8] is 1.17; in test [9], -0.53; in test [10] it was 0.648. The z-score in test [4] was -0.311 (inactive).

Turning to `COC(=O)[C@@]1(Cc2ccc(OC)cc2)[C@H]2c3cc(C(=O)N(C)C)n(Cc4cc(C)n(C)n4)c3C[C@H]2CN1C(=O)c1ccccc1`, the composite z-score was 1.07 in test [1]; 0.383 in [2]; 0.433 in test [3]; 1.43 in test [5]; 0.902 in test [6]; -0.232 in test [7]. Moreover, the composite z-score in [8] was -0.0771; in test [9], -0.382; in test [10], 0.79. Besides, in test [4], the z-score was -1.03 (inactive).

Turning to `C#CCOC(=O)N[C@H](C=CCCCC)c1ccccc1`, the composite z-score in test [1] is -0.257; in test [2], 0.326; in test [3] it was 0.942; in test [5] it was 0.605; in test [6] it was 0.35; in test [7], 0.241. In addition, the composite z-score was -0.484 in [8], -0.352 in test [9] and 0.983 in test [10]. Besides, the z-score in [4] is -0.341 (inactive).

Turning to `C=C[C@@H](O)[C@H]1CC(c2ccccc2)=NO1`, the composite z-score in test [1] is 1.46; in test [2], -0.187; in [3] it was 0.0537; in test [5], 0.0244; in test [6] it was -0.408; in test [7] it was 0.449. In addition, the figures for the composite z-score in test [8], in [9] and in [10] were 0.046, 0.271 and 0.614, respectively. Also, the z-score in test [4] is 0.147 (inactive).

Take `COCCOC(=O)N1C(=O)[C@@]2(c3cc(C#CCCO)ccc31)[C@H](c1ccc(OCCO)cc1)N1[C@H](c3ccccc3)[C@H](c3ccccc3)OC(=O)[C@H]1[C@@H]2C(=O)N1CCc2cc(OC)c(OC)cc2C1`: the composite z-score was 1.29 in test [1]; -0.0877 in test [2]; 0.232 in [3]; 1.16 in test [5]; 1.31 in test [6]; 0.58 in test [7]. Further, the values for the composite z-score in [8], in test [9] and in [10] were 0.882, 0.582 and 0.413, respectively. Further, the z-score in test [4] was 0.309 (inactive).

As for `COc1ccc(C(=O)Nc2ccc(CN3C(=O)[C@]4(O[C@H](CCn5cc([C@H](O)c6ccccc6)nn5)[C@@H]([Si](C)(C)c5ccc(OC)cc5)[C@@H]4C)c4ccccc43)cc2)cc1`, the composite z-score in test [1] was 0.789; in test [2], 0.294; in test [3], 0.824; in test [5] it was -0.09; in [6], -0.109; in test [7] it was -0.39. The composite z-score was -0.113 in [8], 0.102 in [9] and 1.47 in test [10]. Also, the z-score in [4] was -1.41 (inactive).

Take `O=C1NC(=O)C2C1C=CC(C(O)c1ccc3c(c1)OCO3)N2Nc1ccc(Cl)cc1Cl` (stereo not given): the composite z-score is 0.981 in test [1]; 0.849 in test [2]; 1.06 in test [3]; 0.553 in [5]; -0.334 in [6]; 0.205 in test [7]. Also, the composite z-score in test [8] was 0.304; in test [9] it was -0.278; in test [10], 1.19. For the same compound, in test [4], the z-score was 0.889 (inactive).

With `NC(=O)[C@@H]1[C@H]2C(=O)O[C@H](c3ccccc3)[C@H](c3ccccc3)N2[C@H](c2ccccc2OCCO)[C@@]12C(=O)Nc1ccc(C#CCCO)cc12`, the composite z-score in test [1] is 1.03; in test [2], -0.302; in test [3], 0.54; in [5] it was -0.293; in [6] it was -0.802; in test [7], -0.461. Further, the results for the composite z-score in test [8], in test [9] and in test [10] were 0.118, -0.647 and 0.233, respectively. Moreover, the z-score in [4] was 0.305 (inactive).

Turning to `CCCCC(=C=CC[C@H](O)c1cccc(OCCO)c1)C[C@H](O)COCc1ccccc1`, the composite z-score was 0.766 in test [1]; -0.31 in [2]; -0.053 in [3]; 0.688 in [5]; -0.207 in [6]; -0.572 in test [7]. For the same compound, the composite z-score is -0.117 in test [8], -0.627 in test [9] and 0.58 in test [10]. The z-score in [4] was -0.992 (inactive).

`COC(=O)c1ccc(OC)c(/C=C\CC(CCc2ccccc2)OC(=O)c2ccncc2)c1` (stereo not given): the composite z-score in test [1] is -0.734; in test [2], -0.264; in test [3], 0.705; in [5], 0.253; in test [6], -0.453; in [7], 0.651. Also, the values for the composite z-score in [8], in test [9] and in test [10] were 1.37, 0.697 and 1.81, respectively. Also, in [4], the z-score is -0.387 (inactive).

In the case of `C=C(COC)/C(=C/C[C@@H](OC(=O)c1ccncc1)c1cccc(OCCO)c1)c1cc(C(=O)OC)ccc1OC`, the composite z-score in test [1] is 0.756; in test [2], -0.183; in test [3], -0.471; in test [5] it was 1.62; in test [6], 1.2; in test [7], 0.29. For the same compound, the composite z-score stood at 0.902 in test [8], 0.167 in test [9] and 0.997 in test [10]. In test [4], the z-score was -0.651 (inactive).
